Most compounds without a hit are left out; they make up all but 21% or so of the library.
Sm TGR block – S. mansoni TGR enzyme inhibition. purified TGR, DTNB reduction, TNB absorbance 405 nm. AID 485364. actives 3% (n = 360,000). Potency, µM (doses to about 114 µM), for inactives: top-dose activity change, negative = inhibition, actives largely listed as inhibitors; further: potency means the concentration at half of the fitted maximal effect; on the % scale 0 is the no-effect control and ±100 the full control effect; nearly all actives have a fitted effect of over 60% in size
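TGR 20 nM + NADPH 100 uM (dispensed conc.), cpd preinc 15 min RT; start with NADPH (500 uM addition) then DTNB (15 mM addition). Kinetic TNB absorbance, 405 nm filter. Four-parameter Hill fit across titration.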
CHX counter – counter-screen hit for Shiga toxin inhibitors, cycloheximide. cell reporter, cycloheximide protein synthesis inhibition counterscreen. AID 2314. actives 12% (n = 300,000). max response, %; in the data active means max response mostly above about 13%, no sharp cut-off; inactive means mostly below about 14%; further: read at 38.3 µM for the half of the compounds with a filed dose; 0% is about no effect
Pf growth 48h – inhibits P. falciparum growth in the first generation, 48 h; actives 5.9% (n = 310,000); Potency, µM (doses to about 28.7 µM), without a hit: at the highest dose activity change, negative = inhibition, usual class: inhibitors; P. falciparum luciferase growth in erythrocytes, 48 h; further: potency means the concentration at half of the fitted maximal effect; on the % scale 0 is the no-effect control and ±100 the full control effect
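Compounds are pin-transferred into medium, infected erythrocytes (2% hematocrit, 0.1% parasitemia final) are added, and plates sit one parasite generation at 37 C in 5% CO2. Detection reagent is then added and luminescence measured.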
Shiga toxin inh – inhibitors of Shiga toxin in Vero cells; Vero cells, Shiga toxin protein synthesis inhibition reporter; inhibition, % at 38.7 µM; actives 9.2% (n = 290,000); AID 2315; in the data active means inhibition mostly above about 28%, no sharp cut-off; inactive means mostly below about 43%; further: 0% is about no effect
NS1 function inh – influenza NS1 inhibition. Potency, µM (series often up to 46.1 µM), inactives show at the highest dose activity, positive = more growth. actives 0.4% (n = 270,000). AID 2326; calls by dose curve; further: potency means the concentration at half of the fitted maximal effect; actives are rising curves; nearly all actives have a fitted effect of over 50% in size
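A cell-based growth assay was used: compounds that relieve NS1-induced slow growth of budding yeast raise OD600. Assay medium was yeast nitrogen base with ammonium sulphate and -URA supplement, pH 6.0, with 2% galactose.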
Pf growth 96h – inhibits malaria parasite growth, 96 h; P. falciparum luciferase reporter growth, 96 h; actives 6.9% (n = 320,000); Potency, µM (doses to about 28.7 µM), for the others: at the highest dose activity change, negative = inhibition, usual class: inhibitors; further: potency means the concentration at half of the fitted maximal effect; on the % scale 0 is the no-effect control and ±100 the full control effect
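Parasite growth measured via integrated firefly luciferase reporter in P. falciparum. Infected erythrocytes at 2% hematocrit, 0.05% parasitemia final were treated 96 hours at 37 C under 5% CO2, and luminescence was read.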
Starred values were filed as active, the others as inactive; ? = inconclusive; / = not tested or not shown; [ ] = dose if it differs, or a comment. Unless noted, the call rests on the fitted dose curve; in most records, active means well fitted curve in the direction sought with a large enough effect; inconclusive means small, poorly fitted or top-dose-only effect, or another doubt; inactive means no such curve, though single readings can be large; an effect the other way counts as inactive or inconclusive.

SMILES	Sm TGR block	CHX counter	Pf growth 48h	Shiga toxin inh	NS1 function inh	Pf growth 96h
CN(CCOc1ccccc1)CC(=O)Nc1ccc(Cl)c(S(=O)(=O)N(C)C)c1	7%	2	-19%	-3	/	9.3µM*
CN(CC(=O)Nc1ccc(S(=O)(=O)N2CCCC2)cc1)Cc1ccc(Cl)cc1	-12%	2	?	-3	-19%	8.3µM*
Cc1nn(-c2ccccc2[N+](=O)[O-])c(=O)c2ccccc12	10%	1	45%	32	-4%	9%
O=C(NCCCn1ccnc1)Nc1ccc(Cl)c(Cl)c1	14%	-3	12µM*	-21	-36%	2.1µM*
O=[N+]([O-])c1cccc(-n2nncc2-c2ccccc2)c1	-16%	-2	19%	-8	-13%	-17%
CSc1cccc(NC(=O)C2CCCN(c3ncnc4c3nc3n4CCCCC3)C2)c1 (configuration not stated)	8%	-4	-26%	-4	1%	0%
COc1ccc(Nc2oc(/C=C/c3ccc(F)cc3)nc2C#N)cc1	-1%	/	/	/	/	/
Cc1scc(C(=O)N/N=C/c2ccsc2)c1C	4%	84*	196%	52*	-8%	117%
CC(C)n1nc(C(=O)Nc2nnc(SCc3c(Cl)cccc3Cl)s2)c2ccccc2c1=O	8%	-5	?	2	5%	/
O=C(NCc1ccc(F)cc1)C1CCN(c2ncnc3c2nc2n3CCCCC2)CC1	0%	/	/	/	/	/
Oc1ccc(-c2csc(Nc3ncccn3)n2)c(O)c1	-13%	59*	320%	88*	/	-2%
CC(Sc1nnc(N)s1)C(=O)NCc1ccc2c(c1)OCO2 (configuration not stated)	-4%	/	-5%	/	/	13%
CC(=O)Nc1sc(-c2ccc(Cl)cc2)nc1-c1ccccc1	-9%	0	12%	-7	1%	-1%
CC1CCCCN1Cc1c(O)ccc2c(=O)c(-c3nc4ccccc4s3)c(N)oc12 (configuration not stated)	2%	40*	0.83µM*	63*	-8%	1µM*
COc1cc(OC)c(OC)cc1/C=N/NC(=O)c1cnccn1	/	9	18%	32	0%	57%
COc1cc(CNc2ccc3[nH]c(=O)[nH]c3c2)ccc1OCc1ccccc1F	0%	19*	-5%	37*	7%	348%
FC(F)(F)c1cccc(N2CCN(C(=S)NC3CCCC3)CC2)c1	-9%	1	?	22	1%	13µM*
COc1ccc(-c2cc(C(=O)N/N=C/c3ccc(OC)c(COCC(F)(F)C(F)F)c3)c3ccccc3n2)c(OC)c1	1%	4	1.5µM*	-4	?	6.6µM*
Cc1ccc2cc(C(c3nnnn3C3CCCC3)N(Cc3cccnc3)Cc3ccco3)c(=O)[nH]c2c1 (configuration not stated)	?	0	13µM*	22	-14%	-22%
O=C(CSc1cn(CC(=O)N2CCCC2)c2ccccc12)Nc1cc(C(F)(F)F)ccc1Cl	-4%	/	/	/	/	/
Cc1ccc(NC(=O)c2cc(=O)c3ccccc3o2)cc1S(=O)(=O)N1CCOCC1	9%	-3	8.3µM*	-3	-9%	4.7µM*
CC1CCN(Cc2nc(-c3ccccc3)no2)CC1	1%	23*	161%	25	-1%	9%
C=CCSc1nc(O)c(C2OC(=O)c3c2ccc(OC)c3OC)c(=O)n1-c1ccccc1 (configuration not stated)	4µM*	-2	3%	12	6%	23%
O=C(Cn1cc2c(n1)CCCC2)NCc1cccs1	0%	3	/	-5	-10%	5.2µM*
O=C(Cc1ccc(-n2c(=S)[nH]c3ccccc3c2=O)cc1)N1CCN(c2ccccc2)CC1	1%	-1	/	-3	21%	82%
SMILES	Sm TGR block	CHX counter	Pf growth 48h	Shiga toxin inh	NS1 function inh	Pf growth 96h
CCNC(=S)Nc1ccc(Cl)cc1	?	-1	1%	12	11%	-16%
Fc1ccc(CSc2ncnc3nc[nH]c23)cc1	-1%	0	7%	13	-15%	-2%
Cn1c(=O)c2c(nc(NCCc3ccccc3)n2CC(=O)NCCc2ccccc2)n(C)c1=O	2%	-2	-10%	2	?	13µM*
O=C(CSc1ccc2ccccc2n1)c1ccc2c(c1)OCO2	14%	53*	/	104*	-4%	115%
COc1ccccc1CC(=O)OC(C)C(=O)Nc1ccc(S(=O)(=O)N2CCCCC2)cc1 (configuration not stated)	-14%	/	?	/	/	?
O=C(COC(=O)CCN1C(=O)/C(=C\C=C\c2ccccc2)SC1=S)Nc1cc(F)ccc1F	-20%	-2	-13%	23	6%	1%
Cc1nnc(SCC(=O)Nc2ccccc2)c2ccccc12	0%	48*	?	46*	?	16%
Cc1cccc(N(C(=O)CCC(=O)Nc2cc(C)on2)C(C(=O)NC2CCCC2)c2ccc(C)o2)c1 (configuration not stated)	2%	26*	?	28*	0%	12%
CC(C)[C@H](NC(=O)[C@H]1N2C(=O)c3ccccc3C2SC1(C)C)C(=O)NCc1ccco1 (some centres not stated)	?	-14	?	-3	23%	?
CCOC(=O)C1C(C(=O)OC)=C(c2ccc(F)cc2)c2ccc(OC)cc2N1S(=O)(=O)C(F)(F)F (configuration not stated)	/	6	/	28	/	/
S=C(NCCc1ccccn1)Nc1ccccc1Cl	25%	11	17%	22	3%	-20%
COc1ccc(CN2C(=NC(=O)C3CC3)SC3CS(=O)(=O)CC32)cc1 (configuration not stated)	3%	1	-8%	-6	-9%	-15%
CCN(CC)S(=O)(=O)c1cccc(C(=O)Nc2ccc3c(c2)OCO3)c1	1%[57.1 µM]	35*	15%	91*	-3%	-18%
O=C(CCCCCn1c(=S)[nH]c2ccc(N3CCOCC3)cc2c1=O)NCc1ccc2c(c1)OCO2	-1%	-2	?	-7	/	4%[5.75 µM]
O=C(c1cn(-c2ccccc2)nc1-c1cccs1)N1CCN(c2ccccn2)CC1	-1%	16*	-12%	43*	-52%	/
O=C(CSc1ccccn1)Nc1nc2ccccc2s1	-8%	28*	45%	19	7%	2.9µM*
Cc1cc(O)c(C(=O)/C=C/c2cccc([N+](=O)[O-])c2)c(=O)o1	0%	1	?	-13	5%	?
O=C(CCCCCn1c(=O)[nH]c2ccsc2c1=O)NCc1ccc(F)cc1	-16%	-3	?	-7	0%	/
COCCCNCCCCOc1ccc(Br)cc1Cl	-8%	-5	?	-7	7%	?
COc1cc(/C=C/C(=O)CC(=O)/C=C/c2ccc(O)c(OC)c2)ccc1O	?	50	?	56	3%	?
S=C(NC1CCCCC1)N1CCOCCOCCN(C(=S)NC2CCCCC2)CCOCCOCC1	0%	-3	?	-5	9%	10µM*
c1ccc(-c2noc(CN3CCN(c4ccccc4)CC3)n2)cc1	0%	-2	/	-5	-68%	7.4µM*
CC(C)(C)OC(=O)N1Cc2ccccc2C[C@H]1C(=O)NC1CCCC1	0%	1	?	-3	4%	?
CC(=O)Nc1nonc1-c1nnc(SCc2ccc(Cl)cc2)n1C	-3%	/	/	/	/	/

Screening results: PubChem BioAssay, National Center for Advancing Translational Sciences (NCATS)
